# Screening data from PubChem.
# Shown are actives, neighbours in structure and some others; about 2.8% of the full set was active somewhere.
# Integrin act MD: activators of alpha7 integrin expression for muscular dystrophy. alpha7betagal myoblasts, beta-gal FDG fluorescence, 48 h. Potency, µM (doses to about 38.3 µM), for inactives: top-dose activation, hits mostly activators. 350,000 tested, 0.064% active;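 note: potency is the fitted concentration of half-maximal effect; 100% = response of the positive control SU9516; nearly all actives have a fitted effect of over 60% in size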
#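 Alpha7betagal+/- myoblasts (passage 13) were plated 16-24 hr, then exposed to compounds (1:260 dilution of DMSO stock) for 48 hours at 37C. After MPER lysis, β-galactosidase reporter activity was read as FDG fluorescence (ex 480/em 540) after 30 minutes.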
# MBNL1 CUG block: MBNL1-poly(CUG) RNA binding inhibition; TR-FRET MBNL1-His/biotin-(CUG)12 binding, 665/545 ratio; Potency, µM (titrated, usually from 57.5 µM), for inactives: at the highest dose activity change, negative = inhibition, hits mostly inhibitors; 280,000 tested, 0.036% active; AID 2675; active = well fitted inhibition curve with a large enough effect in the signal ratio, with a control signal flat, not every such curve was filed as active; inconclusive = small, poorly fitted or top-dose-only effect, or effect the other way, or a change in a side signal; inactive = no such curve, though single readings can be large or run the other way; the % refers to the signal ratio; note: potency is the fitted concentration of half-maximal effect; % is set by controls: 0 for no effect and ±100 for the full control effect
#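 Compounds (final 92 nM to 58 uM) are added to His-tagged MBNL1 and biotin-(CUG)12, then terbium anti-His antibody and streptavidin-XL665 (5 nM final). After 60 min at room temperature, the 665/545 nm ratio is read.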
# CBFb RUNX1 block: blocks binding between human CBF-beta and RUNX1. Q01196+Q13951. AlphaScreen CBFb-His/RUNX1-biotin binding, biochemical. Potency, µM (series often up to 59.8 µM), without a hit: at the top dose activity, negative = inhibition, hits mostly inhibitors. 230,000 tested, under 10 active. AID 1477; note: % of control where 0% means no effect
#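 His-tagged CBF-beta and biotinylated RUNX1 (30 nM each) were premixed 20 min at room temperature, exposed to compound for 15 min, then given nickel-chelate and streptavidin AlphaScreen beads (50 ng each). After 90 min, AlphaScreen signal was read.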
# D3 antag: antagonists of human D3 dopamine receptor; max response, negative = inhibition, %; AID 652054; D3R cells, DiscoveRx beta-arrestin luminescence, antagonist mode; active compounds read low; P35462; 360,000 tested, 2.5% active; in the data active = max response below about -50%; inconclusive = no clear call, values can overlap the other calls; note: % is set by controls: 0 for no effect and ±100 for the full control effect
#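 Cells expressing the human receptor were seeded at 1500 cells/well, incubated overnight at 37 degrees C in 5% CO2, then exposed to library compounds with dopamine controls for 90 minutes at 37 degrees C before luminescent detection.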
# PTHR1 agonist: activates the human parathyroid hormone receptor PTHR1; HEK293 GP2 PTHR1 cells, GloSensor cAMP luminescence, 1 h; Potency, µM (top dose mostly 115 µM), inactives show at the highest dose activation, hits mostly activators; 410,000 tested, 0.075% active; note: potency is the fitted concentration of half-maximal effect; nearly all actives have a fitted effect of over 55% in size
# Target sequence (Q03431 whole entry, looked up): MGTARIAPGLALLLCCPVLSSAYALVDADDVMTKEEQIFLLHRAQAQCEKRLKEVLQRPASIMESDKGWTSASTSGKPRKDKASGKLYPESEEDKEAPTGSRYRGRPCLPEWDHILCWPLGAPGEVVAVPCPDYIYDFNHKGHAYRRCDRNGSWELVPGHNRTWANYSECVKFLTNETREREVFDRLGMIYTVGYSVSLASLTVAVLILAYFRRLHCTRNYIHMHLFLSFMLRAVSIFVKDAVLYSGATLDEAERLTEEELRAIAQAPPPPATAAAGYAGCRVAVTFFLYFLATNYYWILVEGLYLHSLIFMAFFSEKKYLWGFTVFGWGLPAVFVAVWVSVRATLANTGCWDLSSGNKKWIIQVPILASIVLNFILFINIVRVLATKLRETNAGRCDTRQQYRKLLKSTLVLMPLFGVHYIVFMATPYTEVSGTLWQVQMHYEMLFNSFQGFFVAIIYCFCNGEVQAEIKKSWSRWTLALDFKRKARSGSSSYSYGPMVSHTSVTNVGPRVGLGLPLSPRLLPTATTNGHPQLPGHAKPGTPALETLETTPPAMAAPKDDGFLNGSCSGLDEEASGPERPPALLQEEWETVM
#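 HEK-293-derived GP2 cells expressing PTHR1 and a GloSensor cAMP reporter, 3,000/well, plated overnight, given luciferin plus IBMX (each 0.5 mM as added) for 1 h at 37 °C, then compound for 1 h at 37 °C. Luminescence was read after 15 min at room temperature.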
# D3 ag: agonists of human D3 dopamine receptor. 410,000 tested, 0.58% active. P35462. max activation, %. AID 652048. D3R DiscoveRx beta-arrestin cells, luminescence, 90 min; in the data active = max activation above about 30%; note: 0% is about no effect
#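 Cells at 1500/well, incubated overnight, then treated with pinned compounds (dopamine as control) for 90 min at 37 degrees C. DiscoveRx reagent added for 30 - 60 minutes at room temperature; luminescence read.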
# Active calls of the source: *; i = inactive; ? = inconclusive; . = no result shown; [ ] = dose if it differs, or a comment. Unless noted, calls come from the whole dose curve; as a rule, active = well fitted curve in the direction sought with a large enough effect; inconclusive = small, poorly fitted or top-dose-only effect, or another doubt; inactive = no such curve, though single readings can be large; an effect the other way counts as inactive or inconclusive.
SMILES,Integrin act MD,MBNL1 CUG block,CBFb RUNX1 block,D3 antag,PTHR1 agonist,D3 ag
Cc1ccc(S(=O)(=O)N(C)Cc2ccc(C(=O)N/N=C/c3ccc(OC(F)F)cc3OC(F)F)cc2)cc1,18%,-13%,7%,6,-27%,0
Cn1c(=O)n(CC(=O)NC2CCCCC2)c(=O)c2ccccc21,16%,-1%,9%,-59*,-3%,-7
O=C(CN1CCOCC1)N1c2ccccc2Sc2ccccc21,3%,-4%,.,-6,i,1
COC(=O)[C@@]12C[C@@H](CC(=O)NCCC(C)C)C(=O)N(CCc3ccc(OC)c(OC)c3)C1=CCC(C)(C)C2,.,.,.,-3,6%,-6
CC1CCN(Cc2c(C(=O)N3CCc4ccccc4C3)nc3ccc(Cl)cn23)CC1,?,2%,.,-89*,7%,-19
C1COCCNCCOCCOCCOCCN1,-1%,8%[11.5 µM],-1%,12,-24%,-8
CCN(CC)CCC#CC(O)(c1ccccc1)C1CCCCC1 (stereo not drawn),-25%,-1%,-1%,?,i,-25
Cc1c(C)n(C)c2ccc(C(=O)NCCCN3CCN(c4ccccc4F)CC3)cc12,-47%,-3%,.,-82*,i,-3
CC(=O)Nc1cc(C(=O)NCc2ccc(C)cc2)ccc1Sc1ccc(C)cc1,.,.,.,.,i,-7
CN(C)C(=S)Nc1cccc(C(F)(F)F)c1,10µM*,4%,-1%,-7,2%,-2
COC(=O)[C@H](Cc1ccccc1)NS(=O)(=O)N[C@@H](Cc1ccccc1)C(=O)OC,-12%,.,.,5,i,0
O=C(NC1CC(=O)N(c2ccc(Cl)cc2)C1)c1ccc2c(c1)OCO2 (stereo not drawn),.,.,.,.,i,-29
CC(C)NC(=S)N/N=C1\CCCCc2ccccc21,-16%,?,-13%,2,-18%,-4
C[C@H](CO)N1C[C@H](C)[C@@H](CN(C)Cc2ccc3cccnc3c2)OCc2cnnn2CCCC1=O,15%,.,.,4,-8%,0
COc1ccc(C23CC4CC(CC(C(=O)O)(C4)C2)C3)c(F)c1,?,6%,.,-11,i,0
O=C(NCCc1ccccc1)c1ncn[nH]1,-15%,-2%,9%,-21,i,35*
CN(c1ccccc1)S(=O)(=O)c1ccc(NC(=O)c2ccc(-c3ccccc3)cc2)cc1,-40%,5%,3%,19,-26%,13
COc1ccc(N2C(=O)C(Cl)=C(Oc3cccc(OC)c3)C2=O)cc1,-66%,11%,-6%,-58*,-24%,-18
COc1cc(Cl)ccc1OC1(C)CCN(Cc2ccc(SC)cc2)C1 (stereo not drawn),.,.,.,-70*,i,-16
CCc1nc2c(OCCn3cccc3)cccn2c1N(C)C(=O)c1ccco1,.,.,.,23,i,7
CCC(CC)C(=O)N(C)c1c(C)nc2c(OCc3ccc(C#N)cc3)cccn12,.,.,.,?,i,7
Cc1noc(C)c1CSCc1ccc(Cl)cc1,0%,7%,11%,-13,i,-2
COc1ccccc1CNCCS(=O)(=O)NCc1ccccc1,6%,.,.,?,i,-38
N#CCCN1CCN(S(=O)(=O)c2ccc(S(=O)(=O)N3CCCCCC3)cc2)CC1,0%,-5%,6%,-11,-29%,-9
O=C(NCC1CCN(Cc2cccc(Cl)c2)CC1)Nc1ccc(Cl)cc1,-68%,-5%,.,-61*,7%,-5
SMILES,Integrin act MD,MBNL1 CUG block,CBFb RUNX1 block,D3 antag,PTHR1 agonist,D3 ag
CCOC(=O)C1CCCN(CCC(=O)Nc2ccc(Br)c(C)c2)C1 (stereo not drawn),-21%,?,.,-54*,-21%,-9
Cc1ccco1,.,.,-10%[21.7 µM],.,.,.
CCc1cc2c(=O)c(-c3cnn(-c4ccccc4)c3)c(C)oc2c(CN2CCCCC2)c1O,-28%,-10%,-6%,1,-12%,37*
COc1cccc(CNC(=O)COc2cc3c(c4oc(=O)cc(C)c24)CCC(C)(C)O3)c1,-17%,-4%,.,-4,-33%,7
COc1cc(OC)c(OC)cc1CCC(C)NCCC(c1ccccc1)c1ccccc1 (stereo not drawn),-58%,-6%,.,-71*,-3%,0
COc1ccccc1-c1cc(C(F)(F)F)nc(S(=O)(=O)CCCC(=O)NCc2ccc(F)cc2)n1,-63%,-2%,12%,-67*,-35%,-9
Cc1ccc(Nc2n[nH]c(=S)s2)cc1,12%,.,.,-51*,-2%,-7
CCc1ccc(Nc2nc(-c3cc4cccc(OC)c4oc3=O)c(CC)s2)cc1,.,.,.,.,-4%,50*
Cc1ccc(-c2nnc(SCC(=O)NCCC(C)C)nc2-c2ccc(C)cc2)cc1,.,.,.,.,-23%,-7
CC(C)n1c(CN(C)Cc2ccccc2)nc2c1c(=O)n(C)c(=O)n2C,-44%,0%,.,80,-29%,50*
CCC12CN(S(=O)(=O)c3ccc(C)cc3)CC(CC)(CN(S(=O)(=O)c3ccc(C)cc3)C1)C2=O,10%[7.66 µM],-4%,2%,-16,-7%[57.5 µM],-4
CN(C)c1ccc(NC(=S)c2ccc3ccccc3n2)cc1,-2%,9%,.,-51*,-1%,-6
O=c1[nH]c2ccccc2c(O)c1-[n+]1ccccc1,-42%,1%,4%,-18,?,32*
CCCCC(c1nnnn1CC1CCCO1)N1CCN(Cc2ccccc2)CC1 (stereo not drawn),4%,-9%,-1%,-78*,i,-6
O=C(NCC1COCCO1)c1ccc(OC2CCN(CCc3ccccc3)CC2)cc1 (stereo not drawn),21%,-4%,.,-5,i,-28
CN[C@@H]1[C@@H](O)[C@@H](O[C@@H]2[C@@H](O)[C@H](O[C@H]3O[C@H](CN)[C@@H](O)[C@H](O)[C@H]3O)[C@@H](N)C[C@H]2NC(=O)C(O)CN)OC[C@]1(C)O (stereo partly drawn),.,.,.,.,.,7
O=c1[nH]c(CN2CCN(c3ccc(O)cc3)CC2)nc2scc(-c3ccc(Cl)cc3)c12,0%,1%,-5%,21,-31%,98*
COc1ccc(NC(=O)C2(C)CCCN(C(C)C)C2)cc1F (stereo not drawn),.,.,.,14,-9%,6
COc1ccc(C(=O)CSc2nc(-c3ccccn3)nc(C)c2Cl)cc1,-5%,11%,-2%,-60*,-40%,-18
O=C(c1ccc2c(=O)n(Cc3ccco3)c(=S)[nH]c2c1)N1CCN(c2ccccc2)CC1,-8%,-20%,-1%,-50*,-31%,-1
CCCOP(=O)(c1ccc(N(C)C)cc1)C(O)c1cccnc1 (stereo not drawn),-5%,-12%,-1%,-8,-20%[57.5 µM],30*
